Experimental data published in PubChem BioAssay (NCATS).
Results filed as inconclusive are left out. A number with no mark means an inactive call. Active and inactive are the calls of the source. Unless noted, calls come from the whole dose curve; as a rule, active = well fitted curve in the direction sought with a large enough effect; inconclusive = small, poorly fitted or top-dose-only effect, or another doubt; inactive = no such curve, though single readings can be large; an effect the other way counts as inactive or inconclusive.

Test system: not listed separately
Test: Primary qHTS for small molecule stabilizers of the endoplasmic reticulum resident proteome: Secreted ER Calcium Modulated Protein (SERCaMP) assay (AID 1508630); note: % is set by controls: 0 for no effect and ±100 for the full control effect
Conditions: SH-SY5Y GLuc-SERCaMP (Gaussia luciferase released on ER calcium loss) secretion, thapsigargin, luminescence; series mostly up to 38.4 µM; activity change, negative = inhibition: at the top concentration
In short: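 The SH-SY5Y reporter protocol was run at 3 concentrations up to 38.3 uM (primary) or 11 concentrations (follow-up): 16 h compound, 100 nM thapsigargin for 4 h, then extracellular luciferase luminescence.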

| Compound | activity change, negative = inhibition [%] |
| --- | --- |
| CCc1ccccc1OC[C@@H](O)CN[C@H]1CCCc2ccccc21 | -8.12 |
| COc1ccc2[nH]c(=O)c3c(c2c1)OC(C)(C)C=C3 | -15 |
| COc1cc(C[C@H]2C(=O)OC[C@@H]2Cc2ccc(OC)c(OC)c2)ccc1O | 17.9 |
| O=S(=O)(c1ccccc1)N(CC(F)(F)F)c1ccc(C(O)(C(F)(F)F)C(F)(F)F)cc1 | -22.8 |

Target: Cytochrome P450 2D6 (Homo sapiens) (UniProt P10635)
Test: Cytochrome P450 family 2 subfamily D member 6 (CYP2D6) small molecule antagonists: luciferase biochemical (cell-free) qHTS assay (AID 1645840; active = well fitted curve in the direction sought with a large enough effect in the repeat runs; an effect the other way counts as inactive or inconclusive; note: nearly all actives have a fitted effect of over 55% in size; note: potency is the fitted concentration of half-maximal effect; for activity change, negative = inhibition: % is set by controls: 0 for no effect and ±100 for the full control effect)
Conditions: P450-Glo CYP2D6 enzyme, luciferin luminescence, 1 h; series mostly up to 57.4 µM; activity change, negative = inhibition: at the top concentration
In short: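 P450-Glo CYP2D6 system: proluciferin substrate converted by enzyme to luciferin, read by luminescence proportional to activity. Enzyme-substrate mix with compound 10 min at room temperature, then NADPH regeneration 1 h before detection reagent.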

Sequence of Cytochrome P450 2D6 (Homo sapiens) (P10635 whole entry, looked up): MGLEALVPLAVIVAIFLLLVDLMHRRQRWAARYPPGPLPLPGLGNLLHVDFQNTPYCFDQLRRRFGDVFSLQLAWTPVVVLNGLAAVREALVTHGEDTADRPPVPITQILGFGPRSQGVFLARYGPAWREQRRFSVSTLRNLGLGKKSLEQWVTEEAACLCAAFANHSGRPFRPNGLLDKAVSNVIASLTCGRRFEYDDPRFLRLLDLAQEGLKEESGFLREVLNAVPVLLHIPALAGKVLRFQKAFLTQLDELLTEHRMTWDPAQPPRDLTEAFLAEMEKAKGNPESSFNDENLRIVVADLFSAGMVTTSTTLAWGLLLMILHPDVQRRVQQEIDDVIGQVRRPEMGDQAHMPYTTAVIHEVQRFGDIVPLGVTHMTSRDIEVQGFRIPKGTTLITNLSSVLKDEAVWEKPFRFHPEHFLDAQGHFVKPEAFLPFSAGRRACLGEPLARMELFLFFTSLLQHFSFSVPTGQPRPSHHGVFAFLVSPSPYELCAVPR

| Compound | Potency | activity change, negative = inhibition [%] |
| --- | --- | --- |
| Nc1nc(OCc2cc(Br)cs2)c2[nH]cnc2n1 | 6.74 µM (active) | – |
| CC1(NC(=O)c2ccc(C#Cc3cccc(F)c3)cn2)COC1 | – | -12 |
| C=C(C)Cn1c(SCC(=O)c2cccs2)nc2sc3c(c2c1=O)CCCC3 | – | -10.1 |
| CCc1ccccc1OC[C@@H](O)CN[C@H]1CCCc2ccccc21 | 0.477 µM (active) | – |
| COc1cc(N(C)CCN(C)C)c(N)cc1Nc1nccc(-c2cn(C)c3ccccc23)n1 | 19 µM (active) | – |

Test system: not listed separately
Test: Primary qHTS for inhibitors of nuclear receptor binding SET domain protein 2 (NSD2) in an isogenic RCH-ACV NSD2 p.E1099K mutant (9B) (AID 1645876); note: potency is the fitted concentration of half-maximal effect; nearly all actives have a fitted effect of over 70% in size
Conditions: RCH-ACV NSD2 E1099K (9B) viability, CellTiter-Glo, 72 h; series mostly up to 44.9 µM; activity change, negative = viability loss: at the top concentration

| Compound | Potency |
| --- | --- |
| CCc1ccccc1OC[C@@H](O)CN[C@H]1CCCc2ccccc21 | 16.3 µM (active) |
| COc1ccc2[nH]c(=O)c3c(c2c1)OC(C)(C)C=C3 | 14.5 µM (active) |
| O=S(=O)(c1ccccc1)N(CC(F)(F)F)c1ccc(C(O)(C(F)(F)F)C(F)(F)F)cc1 | 23 µM (active) |

Test system: not listed separately
Test: Primary qHTS for inhibitors of nuclear receptor binding SET domain protein 2 (NSD2) in an RCH-ACV wild type WT cells (2C) (AID 1645877); note: potency is the fitted concentration of half-maximal effect; nearly all actives have a fitted effect of over 70% in size
Conditions: RCH-ACV (leukaemia line) NSD2 WT (2C) viability, CellTiter-Glo, 72 h; series mostly up to 44.9 µM; activity change, negative = cell killing: at the top concentration

| Compound | Potency |
| --- | --- |
| CCc1ccccc1OC[C@@H](O)CN[C@H]1CCCc2ccccc21 | 10.3 µM (active) |
| COc1ccc2[nH]c(=O)c3c(c2c1)OC(C)(C)C=C3 | 14.5 µM (active) |
| O=S(=O)(c1ccccc1)N(CC(F)(F)F)c1ccc(C(O)(C(F)(F)F)C(F)(F)F)cc1 | 23 µM (active) |
